From PubChem BioAssay AID1159580 (chemical genetic matrix, 2015)
Where “and” joins values, the source holds several entries; their conditions need not be identical. Equal entries are not always repeated. In all, about 5,500 compounds went through this assay and about 2,000 (36%) were called active. Roughly 18% stayed inconclusive and do not appear here. No stated cut-off is given here; in the data, active means normalized growth mostly below about 0.91 (no sharp cut-off); inconclusive means no clear call, values can overlap the other calls; inactive means mostly above about 0.92. The list shows a part of the results.

Assay: chemical genetic growth profiling, strain panel (AID 1159580);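 further: tested at 20 µM; growth read once vehicle control cultures reached saturation at 30 °C; 1 = growth at the plate median or of vehicle wells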
Details: S. cerevisiae deletion strains, growth OD

Measured: normalized growth

CCCCCCCCC(=O)NCc1ccc(O)c(OC)c1
inactive: locus YAL013W, strain DEP1, stronger effect = lower value 0.99 | locus YAL021C, strain ccr4, stronger effect = lower value 0.996 | locus YAL026C, strain drs2, stronger effect = lower value 1.01 | locus YAL030W, strain snc1, stronger effect = lower value 1 | locus YAL040C, strain CLN3, stronger effect = lower value 0.982 | locus YBL061C, strain skt5, stronger effect = lower value 1.01 | locus YBR009C, strain hhf1, stronger effect = lower value 0.987 | locus YBR021W, strain FUR4, stronger effect = lower value 0.958 | locus YBR023C, strain chs3, stronger effect = lower value 0.989 | locus YBR171W, strain sec66, stronger effect = lower value 0.983 | locus YBR229C, strain ROT2, stronger effect = lower value 0.988 | locus YBR231C, strain swc5, stronger effect = lower value 0.995 | locus YBR279W, strain paf1, stronger effect = lower value 1.01 | locus YCL011C, strain gbp2, stronger effect = lower value 0.981 | locus YCL016C, strain dcc1, stronger effect = lower value 0.984 | locus YCL029C, strain bik1, stronger effect = lower value 0.989 | locus YCL061C, strain MRC1 (second series), stronger effect = lower value 0.994 | locus YCL061C, strain MRC1, stronger effect = lower value 1 | locus YCL069W, strain vba3, stronger effect = lower value 0.979 | locus YCR088W, strain abp1, stronger effect = lower value 0.975 | locus YDL005C, strain med2, stronger effect = lower value 0.995 | locus YDL035C, strain GPR1, stronger effect = lower value 0.981 | locus YDL040C, strain nat1, stronger effect = lower value 1 | locus YDL074C, strain BRE1, stronger effect = lower value 0.981 | locus YDL101C, strain DUN1, stronger effect = lower value 0.976 | locus YDL134C, strain PPH21, stronger effect = lower value 0.976 | locus YDL185W, strain tfp1, stronger effect = lower value 0.991 | locus YDL192W, strain arf1, stronger effect = lower value 0.989 | locus YDR001C, strain nth1, stronger effect = lower value 0.988 | locus YDR069C, strain doa4, stronger effect = lower value 1 | locus YDR101C, strain arx1, stronger effect = lower value 0.98 | locus YDR137W, strain rgp1, stronger effect = lower value 1.03 | locus YDR150W, strain NUM1, stronger effect = lower value 0.989 | locus YDR159W, strain sac3, stronger effect = lower value 1.07 | locus YDR162C, strain NBP2, stronger effect = lower value 1.01 | locus YDR195W, strain ref2 1.04 | locus YDR297W, strain sur2, stronger effect = lower value 1 | locus YDR318W, strain mcm21, stronger effect = lower value 0.965 | locus YDR334W, strain swr1, stronger effect = lower value 0.997 | locus YDR335W, strain msn5, stronger effect = lower value 1.01 | locus YDR363W, strain ESC2, stronger effect = lower value 0.988 | locus YDR388W, stronger effect = lower value 0.981 | locus YDR392W, strain spt3, stronger effect = lower value 0.805 | locus YDR502C, strain sam2, stronger effect = lower value 0.978 | locus YEL003W, strain gim4, stronger effect = lower value 0.985 | locus YEL037C, strain rad23, stronger effect = lower value 0.982 | locus YEL061C, strain CIN8 (second series), stronger effect = lower value 0.982 | locus YEL061C, strain CIN8, stronger effect = lower value 0.998 | locus YER002W, strain NOP16, stronger effect = lower value 0.986 | locus YER015W, strain faa2, stronger effect = lower value 1.01 | locus YER016W, strain bim1, stronger effect = lower value 1.01 | locus YER110C, stronger effect = lower value 0.981 | locus YER111C, strain swi4, stronger effect = lower value 0.991 | locus YER155C, strain BEM2 (second series), stronger effect = lower value 0.964 | locus YER155C, strain BEM2, stronger effect = lower value 0.985 | locus YER167W, strain BCK2, stronger effect = lower value 0.978 | locus YFR010W, strain ubp6, stronger effect = lower value 1.02 | locus YGL078C, strain dbp3, stronger effect = lower value 0.992 | locus YGL086W, strain mad1, stronger effect = lower value 0.967 | locus YGL167C, strain pmr1, stronger effect = lower value 1 | locus YGL173C, strain kem1, stronger effect = lower value 1.01 | locus YGL227W, strain vid30, stronger effect = lower value 0.971 | locus YGL240W, strain doc1, stronger effect = lower value 0.994 | locus YGL248W, strain PDE1, stronger effect = lower value 0.981 | locus YGL253W, strain hxk2, stronger effect = lower value 1.03 | locus YGR078C, strain PAC10, stronger effect = lower value 1.01 and 1 | locus YGR135W, strain pre9, stronger effect = lower value 0.987 | locus YGR229C, strain SMI1, stronger effect = lower value 1 | locus YGR252W, strain gcn5, stronger effect = lower value 0.872 | locus YHR013C, strain ard1, stronger effect = lower value 0.992 | locus YHR027C, strain rpn1, stronger effect = lower value 1.02 | locus YHR030C, strain SLT2, stronger effect = lower value 0.988 and 1.01 | locus YHR079C, strain IRE1 (second series), stronger effect = lower value 0.985 | locus YHR079C, strain IRE1, stronger effect = lower value 0.985 | locus YHR094C, strain hxt1, stronger effect = lower value 0.979 | locus YHR129C, strain ARP1, stronger effect = lower value 0.988 | locus YHR142W, strain chs7, stronger effect = lower value 0.983 | locus YHR200W, strain rpn10, stronger effect = lower value 0.981 | locus YIL066C, strain RNR3, stronger effect = lower value 0.953 | locus YIL073C, strain SPO22, stronger effect = lower value 0.958 | locus YIL125W, strain kgd1, stronger effect = lower value 0.99 | locus YIR030C, strain dcg1, stronger effect = lower value 0.983 | locus YJL092W, strain hpr5, stronger effect = lower value 0.978 | locus YJL095W, strain BCK1 (second series), stronger effect = lower value 1 | locus YJL095W, strain BCK1, stronger effect = lower value 0.989 and 1 | locus YJL115W, strain asf1, stronger effect = lower value 0.988 | locus YJL129C, strain trk1, stronger effect = lower value 0.977 | locus YJL134W, strain LCB3, stronger effect = lower value 0.989 | locus YJL154C, strain vps35, stronger effect = lower value 0.983 | locus YJL164C, strain tpk1, stronger effect = lower value 0.972 | locus YJL166W, strain qcr8, stronger effect = lower value 0.991 | locus YJL168C, strain set2, stronger effect = lower value 0.99 | locus YJL187C, strain SWE1 (second series), stronger effect = lower value 0.978 | locus YJL187C, strain SWE1, stronger effect = lower value 1.02 | locus YJR043C, strain POL32, stronger effect = lower value 0.983 | locus YJR066W, strain TOR1, stronger effect = lower value 0.91
